# p53 reactivator: qHTS assay for re-activators of p53 using a Luc reporter | AID 504706, 2011 | H1299 p53-A138V BP100-luciferase reporter, luminescence, 24 h | 320,000 tested, 0.063% active | Potency, µM (series often up to 92.2 µM), for inactives: at the highest dose activity change, positive = activation, actives largely listed as activators; also: potency is read from the fitted curve at half-maximal effect; % of control where 0% means no effect; nearly all actives have a fitted effect of over 45% in size
#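 p53-null H1299 cells stably carrying temperature-sensitive p53-A138V and a BP100-luciferase reporter were pinned with compounds (4-point, 1:5 series) and held 24 hrs at 37 deg C. Luminescence was read 10 min after detection reagent.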
# BRCA1 expr act: qHTS Assay to Identify Small Molecule Activators of BRCA1 Expression | 380,000 tested, 1.1% active | MCF7-BRCA1-FFLuc reporter, luminescence, 48 h; response scale: scaled: vehicle 0%, 10 µM genistein 100% | Potency, µM (series often up to 46.1 µM), for the others: at the top dose activation, hits mostly activators; also: potency is read from the fitted curve at half-maximal effect; nearly all actives have a fitted effect of over 80% in size
#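 First, MCF7-BRCA1-FFLuc cells (2000/well) attach for 2 h; next, compounds are pin-added and incubated 48 h at 37 °C; finally, luciferase reagent is added and luminescence read after 15 min.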
# Giardia kill: Small Molecules that selectively kill Giardia lamblia: qHTS. Giardia lamblia trophozoite viability. 340,000 tested, 0.15% active. activity change, % at 7.66 µM, hits read low; in the data active = activity change below about -80%; inconclusive = between about -30% and that limit;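 also: parasites exposed to compound for two days anaerobically before the ATP read; % is scaled to controls: 0 for no effect and ±100 for the full control effect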
#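 Giardia lamblia trophozoites (100 cells/well) were incubated with compounds for 48 h at 37 deg C under anaerobic conditions. Viability was read as ATP content by one-step luminescence after 15-30 min at room temperature.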
# VP16 counter: VP16 counterscreen qHTS for inhibitors of ROR gamma transcriptional activity. Potency, µM (doses to about 53.6 µM), for the others: at the top dose activity, negative = inhibition, usual class: inhibitors. 310,000 tested, 3.5% active. Drosophila S2 Gal4-VP16 UAS-luciferase, luminescence, 20 h;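 also: Gal4-VP16 expression switched on by copper sulfate through the metallothionein promoter; potency is read from the fitted curve at half-maximal effect; % is scaled to controls: 0 for no effect and ±100 for the full control effect; nearly all actives have a fitted effect of over 50% in size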
# RORgamma inh: qHTS for inhibitors of ROR gamma transcriptional activity. Nuclear receptor ROR-gamma (Mus musculus), P51450. Drosophila S2 Gal4-RORgamma UAS-luciferase reporter, 20 h. Potency, µM (titrated, usually from 53.6 µM), without a hit: at the highest dose activity change, negative = inhibition, most hits filed as inhibitors. 310,000 tested, 5.4% active; also: potency is read from the fitted curve at half-maximal effect; % is scaled to controls: 0 for no effect and ±100 for the full control effect; nearly all actives have a fitted effect of over 60% in size
# Target sequence (P51450 whole entry, looked up, the tested form may be a part): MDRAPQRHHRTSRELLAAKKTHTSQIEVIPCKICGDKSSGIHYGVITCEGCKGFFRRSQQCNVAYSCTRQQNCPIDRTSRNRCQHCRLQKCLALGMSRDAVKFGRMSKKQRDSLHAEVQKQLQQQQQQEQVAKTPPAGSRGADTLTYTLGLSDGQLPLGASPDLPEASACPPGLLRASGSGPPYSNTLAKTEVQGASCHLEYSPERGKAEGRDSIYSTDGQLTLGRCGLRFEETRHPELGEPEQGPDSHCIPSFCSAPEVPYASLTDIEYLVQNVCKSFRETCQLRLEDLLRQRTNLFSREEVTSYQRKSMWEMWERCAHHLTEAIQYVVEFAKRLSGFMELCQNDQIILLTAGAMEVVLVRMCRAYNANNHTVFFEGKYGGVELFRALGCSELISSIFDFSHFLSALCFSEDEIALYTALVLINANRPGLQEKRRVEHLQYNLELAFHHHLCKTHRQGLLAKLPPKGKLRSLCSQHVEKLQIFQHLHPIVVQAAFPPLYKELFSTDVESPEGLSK
#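 Schneider cells (Drosophila), stable Gal4 DBD–ROR gamma + UAS-luc; 1 hr cmpd preincubation; Cu2+ induction 700 uM final; 20 hr ambient; luminescence.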
# ELG1 repair inh: qHTS screen for small molecules that inhibit ELG1-dependent DNA repair in human embryonic kidney (HEK293T) cells expressing luciferase-tagged ELG1; 330,000 tested, 2.3% active; HEK293T ELG1-luciferase reporter, luminescence, 16 h; DNA damage induced by 5-fluorouridine; Potency, µM (series often up to 46.1 µM), inactives show at the top dose activity change, negative = inhibition, usual class: inhibitors; also: potency is read from the fitted curve at half-maximal effect; % is scaled to controls: 0 for no effect and ±100 for the full control effect; nearly all actives have a fitted effect of over 55% in size
#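 Reporter activity after DNA damage by 5-fluorouridine is monitored. Compound-treated cells incubate 16 hr at 37 °C, then ONE-Glo is added for 30 min before luminescence reading.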
# An asterisk follows results filed as active; ? = inconclusive; . = not tested or not shown; [ ] = another dose, or the depositor's remark. Shown are actives, neighbours in structure and some others; about 7.6% of the full set was active somewhere. Unless noted, calls follow the shape of the dose curve; as a rule, active = well fitted curve in the direction sought with a large enough effect; inconclusive = small, poorly fitted or top-dose-only effect, or another doubt; inactive = no such curve, though single readings can be large; an effect the other way counts as inactive or inconclusive.
SMILES,p53 reactivator,BRCA1 expr act,Giardia kill,VP16 counter,RORgamma inh,ELG1 repair inh
CC(=O)Nc1ccc(-c2ccnc3c2CC(C(=O)Nc2cccc(Oc4ccccc4)c2)O3)cc1 (configuration not stated),.,-65%,.,.,.,.
COc1ccc(N(CC(=O)Nc2cccc(N(C)S(C)(=O)=O)c2)S(=O)(=O)c2ccc(F)cc2)cc1,-3%,-75%,-3,-2%,14%,13µM*
O=C(N/N=C/c1c[nH]c2ccccc12)c1cc(-c2ccc(-c3ccccc3)cc2)n[nH]1,-9%,-69%,-20,?,5.6µM*,?
O=S(=O)(NCCOc1ccc(F)cc1)c1ccc2c(c1)OCCO2,5%,-3%,12,1%,35%,4%
COc1cccc(/C=N/NC(=O)CNC(=O)C2COc3ccccc3O2)c1O (configuration not stated),?,-64%,1,0.45µM*,0.35µM*,-7%
COc1cccc(CC(=O)Nc2ccc3nc(Nc4cccc(C(F)(F)F)c4)cc(C)c3c2)c1,.,-66%,.,.,.,.
O=C(CSCc1ccccc1)N1CCN(S(=O)(=O)c2ccc(F)cc2)CC1,-2%,18%,-10,23%,23%,-7%
Cc1cccc(NC(=O)c2onc3c2CCCC3)n1,?,-76%,?,5.6µM*,2µM*,?
Cc1cc(C)c2nc(NC(=O)c3ccc([N+](=O)[O-])o3)sc2c1,?,-2%,-90*,1%,-21%,?
c1ccc(C(c2ccccc2)N2CCN(C(c3ccccn3)c3nnnn3C3CCCC3)CC2)cc1 (configuration not stated),5%,1%,17,4%,2%,17%
Cc1cccc(C)c1NC(=O)/C(=C/c1ccco1)c1ccccc1,1%,-22%,-5,13µM*,?,1%
Cc1cc(SCC(=O)c2cccs2)n2nc(C)c(-c3ccc(Cl)cc3)c2n1,-9%,-35%,8,?,1µM*,?
CCC(=O)Nc1cccc(C(=O)/C=C/c2ccc(F)cc2)c1,-10%,-93%,0,?,?,-3%
Cc1csc(NC(=O)c2ccc3c(c2)OCO3)n1,?,?,-5,-23%,?,?
COCCCNC(=S)NCCNc1nc2c(C)c(C)ccc2cc1C#N,-5%,-23%,0,?,18µM*,?
CN(C(=O)COC(=O)c1ccc(Cl)c(N)c1)c1ccccc1,4%,15%,-8,-4%,32%,14%
Cn1c(OCc2cccnc2)nc2c1c(=O)n(Cc1ccc(Br)cc1)c(=O)n2C,-5%,-61%,-4,?,3.5µM*,16µM*
Oc1ccc(-c2n[nH]c(=S)n2Cc2ccco2)cc1,-5%,2%,8,-1%,-44%,18%
CCCNc1nc2c(c(=O)n(C)c(=O)n2C)n1Cc1ccc(F)cc1,-10%,-33%,16,?,43%,?
CCNC(=O)c1ccc(NC(=O)N2CCCCc3ccccc32)cc1,.,0%,.,.,.,.
Cc1cccc(NC(=O)C2C3CCCCC32)c1 (configuration not stated),.,10µM*,-6,-3%,17%,?
COc1ccc(CC(=O)Nc2ccc3c(c2)CCC3)cc1OC,1%,-25%,4,?,25%,10µM*
O=C(Nc1ccc2nc(-c3ccccc3)[nH]c2c1)c1ccco1,5%,?,-7,-7%[0.365 µM],?,?
Cc1cc(C)c2[nH]c(=O)c(CN(Cc3cccs3)C(=S)NCC3CCCO3)cc2c1 (configuration not stated),-1%,-87%,17,2%,?,26µM*
CC(CNC(=O)CCS(=O)(=O)c1ccc2c(c1)oc(=O)n2C)c1ccccc1 (configuration not stated),3%,0%,-5,8%,-12%,5%

# High-throughput results from PubChem BioAssay.
